Source: PubChem (National Center for Advancing Translational Sciences (NCATS))
Shown are actives, neighbours in structure and some others; about 2.4% of the full set was active somewhere.
Cruzain Triton = cruzain (T. cruzi) inhibition with detergent. P25779. purified cruzain, Z-FR-AMC fluorescence, 0.01% Triton. Potency, µM, inactives show max response, negative = inhibition, most hits filed as inhibitors. 200,000 tested, 0.43% active. AID 1478;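 also: plate controls were neutral wells for no effect and buffer without enzyme for full effect; nearly all actives have a fitted effect of over 40% in size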
Target sequence (P25779 123-467 limits assumed): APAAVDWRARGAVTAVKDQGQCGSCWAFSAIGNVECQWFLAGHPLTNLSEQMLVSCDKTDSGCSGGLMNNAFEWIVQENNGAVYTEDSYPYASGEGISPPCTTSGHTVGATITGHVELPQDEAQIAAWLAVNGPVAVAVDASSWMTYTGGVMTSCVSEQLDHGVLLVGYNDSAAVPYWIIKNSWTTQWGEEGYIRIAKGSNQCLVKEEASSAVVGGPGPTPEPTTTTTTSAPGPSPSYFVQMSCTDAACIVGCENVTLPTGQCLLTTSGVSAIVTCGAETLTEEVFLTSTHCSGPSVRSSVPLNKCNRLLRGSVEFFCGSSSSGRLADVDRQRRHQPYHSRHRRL
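Cruzain (1.5 nM) preincubated 15 min at RT with compound in 100 mM sodium acetate pH 5.5, 5 mM DTT, 0.01% Triton X-100. Reaction started with 2 uM Z-FR-AMC; AMC fluorescence (ex 360/em 450 nm) change over 60 s gave rate.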
Cruzain noTriton = cruzain (T. cruzi) inhibition without detergent | P25779 | purified cruzain, Z-FR-AMC fluorescence, no detergent | Potency, µM, without a hit: max response, negative = inhibition, most hits filed as inhibitors | 200,000 tested, 2.3% active | AID 1476;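 also: plate controls were enzyme without inhibitor for no effect and buffer without enzyme for full effect; nearly all actives have a fitted effect of over 40% in size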
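Detergent-free condition (0.00005% Triton X-100) in acetate buffer pH 5.5 with DTT. 1.5 nM enzyme and compound were pre-mixed 15 min, then 2 uM Z-FR-AMC substrate added; reaction progress from fluorescence change between first and third reads (60 s).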
* = called active by the depositor; ? = inconclusive; ! = a repeat was not active. Calls follow the shape of the dose curve; as a rule, active = well fitted curve in the direction sought with a large enough effect; inconclusive = small, poorly fitted or top-dose-only effect, or another doubt; inactive = no such curve, though single readings can be large; an effect the other way counts as inactive or inconclusive. Potency is read from the fitted curve at half-maximal effect.

SMILES	Cruzain Triton	Cruzain noTriton
Cc1ccc(NC(=O)C2(c3ccccc3)CC2(Cl)Cl)cc1C (configuration not stated)	0%	-2%
Nc1c(-c2cccc([N+](=O)[O-])c2)nc2ccccn12	-10%	20µM*
COc1ccc2cc3cc(C(=O)NCCc4ccc(OC)c(OC)c4)oc3nc2c1	-16%	?
O=S(=O)(Nc1nc2ccccc2nc1Nc1cccc(S(=O)(=O)N2CCCCC2)c1)c1ccccc1	-11%	16µM*
Cc1ccc2onc(CC(=O)N3CCN(c4ccc(F)cc4)CC3)c2c1	28µM*	25µM*
COc1ccc(C(CC(=O)Nc2ccc(F)cc2)c2ccccc2)cc1 (configuration not stated)	-3%	17%
Cc1cc2c(C(C)C)c(O)c(O)c(C=O)c2c(O)c1-c1c(C)cc2c(C(C)C)c(O)c(O)c(C=O)c2c1O	25µM*!	?
CCOc1ccc(NC(=O)Cn2c(=O)c(CNc3ccccc3)cc3cc4c(cc32)OCCO4)cc1	-4%	-23%
COc1ccc(-c2sc(NC(=O)c3ccc(C)cc3)nc2-c2ccc([N+](=O)[O-])cc2)cc1	-5%	4µM*
COC(=O)c1ccccc1NC(=O)c1ccc(COc2cccc3ccccc23)o1	-1%	16µM*
CCOC(=O)Cc1nnc(NC(=O)c2cccc(OCC)c2)s1	1%	7%
Cc1cc(/C=N/Nc2ccc([N+](=O)[O-])cn2)c(C)n1-c1ccccc1	-2%	4µM*
Cc1nn(-c2ccccc2)c2sc(C(=O)Nc3ccc(Br)cc3)cc12	-4%	5%
COC(=O)c1ccc(C2c3c(-c4ccc(Br)cc4)n[nH]c3C(=O)N2c2ccc(Cl)cc2)cc1 (configuration not stated)	-1%	16µM*
N#Cc1c(NC(=O)CCN2C(=O)c3ccccc3C2=O)oc(-c2ccccc2)c1-c1ccccc1	-3%	?
N#CCCN/N=C(\Cc1nc2ccccc2[nH]1)c1ccccc1	0%	-5%
O=C1/C(=C/c2cccc(F)c2)CSc2sccc21	-2%	-2%
N#Cc1cccc(NC(=O)CSc2ccccc2)c1	3%	-16%
CS(=O)(=O)N(CC(=O)Nc1ccc2c(c1)OCCO2)Cc1ccccc1	1%	0%
C=CCNc1sc(C(=O)c2ccccc2)c(N)c1C#N	-6%	-7%
COc1ccc(C(=O)Nc2cc(C(C)C)c(O)c(S(=O)(=O)c3ccc(OC)cc3)c2C)cc1	-1%	25µM*
CCOC(=O)c1csc(NC(=O)c2ccc(S(=O)(=O)N(C)C)cc2)n1	4%	4%
COc1ccc(CCNC2=NCCS2)cc1	3%	-12%
Cc1ccc(NC(=O)CCn2c(=O)oc3ccccc32)cc1	1%	-3%
COc1ccc(NC(=O)c2ccccc2NC(=O)CSc2ccccc2)cc1	-1%	-19%
SMILES	Cruzain Triton	Cruzain noTriton
Cc1cccc(CSc2nc3sc(C)c(C)c3c(=O)n2Cc2ccco2)c1	4%	?
CCOC(=O)c1c(C)[nH]c(C2=NNC(=Nc3cccc(Cl)c3)SC2)c1C	1%	16µM*
CCOC(=O)c1ccccc1N/C=C1\CCCCC1=O	-6%	12%
CCN(c1cccc(C)c1)C(CNS(=O)(=O)c1ccccc1)c1ccccc1 (configuration not stated)	-12%	5%
COc1ccc(C(=O)Nc2cc(C)c(O)c(-c3nc4ccccc4s3)c2)cc1OC	1%	-2%
COc1ccc(/C=C/c2nc(C#N)c(NCCc3ccc(OC)c(OC)c3)o2)cc1OC	-20%	-8%
COc1ccc(C(=O)/C=C/c2ccc(N3CCCCC3)c([N+](=O)[O-])c2)cc1	-5%	-17%
Cc1cc(/C=N/n2cnnc2)c(C)n1-c1ccc(Cl)cc1Cl	-4%	-4%
Cc1ccc(OCCn2cc(/C=C3\C(=O)NN(c4ccccc4)C3=O)c3ccccc32)cc1	-7%	10µM*
Cc1nn(-c2ccccc2)c2sc(C(=O)OCn3nnc4ccccc4c3=O)cc12	-4%	25µM*
CCCCn1c(SCC(=O)Nc2ccc3c(c2)CCC3)nc2ccccc2c1=O	1%	-8%
COc1ccc(N2CCN(c3oc(/C=C/c4cccc(OC)c4)nc3C#N)CC2)cc1	4%	6%
O=C(COc1ccc(Cl)cc1)OCc1csc(Nc2ccccc2)n1	-10%	0%
Cc1ccc(C)c(CN2C(=O)c3ccccc3S(=O)(=O)c3ccc(C(=O)N4CCc5ccccc54)cc32)c1	-1%	32µM*
N/C(=N\OC(=O)CCC1CCCC1)c1cccc([N+](=O)[O-])c1	-6%	-10%
COc1ccccc1N(CN1CCCC1=O)C(=O)c1ccccc1F	1%	-4%
O=C1c2ccccc2C(=O)N1Cc1ccc2c(c1)OCO2	-2%	-10%
CC(=O)c1ccc(NC(=O)c2nc(-c3ccccc3)n(-c3ccc(C)cc3)n2)cc1	-5%	8%
COc1cc([N+](=O)[O-])ccc1NC(=O)CSc1nc2ccccc2n1-c1ccccc1	-2%	13µM*
Cc1ccc(C)c(CN2C(=O)c3ccccc3Sc3ccc(C(=O)NCc4cccs4)cc32)c1	0%	?
O=C1OCCN1C(=O)[C@H]1[C@H](c2ccc(Cl)cc2)C(c2cccc(Cl)c2)=NN1c1ccccc1	-14%	18µM*
Cc1cc(-c2nnc3n2N=C(c2ccc(-c4ccccc4)cc2)CS3)n[nH]1	-10%	25µM*
Cn1c(=O)c2cc(C(=O)Nc3cccc(C#N)c3)sc2c2ccccc21	4%	2%
c1ccc(-c2cc(-c3nnc4n3N=C(c3ccc5ccccc5c3)CS4)[nH]n2)cc1	-3%	25µM*
CCc1cccc(C)c1NC(=O)c1ccc(CN2CCc3ccccc3C2)cc1	2%	16%
SMILES	Cruzain Triton	Cruzain noTriton
Cc1ccc(Cl)c(NC(=O)COC(=O)CNS(=O)(=O)/C=C/c2ccccc2)c1Cl	-10%	?
CCSc1nnc(NC(=O)c2ccccn2)s1	-7%	9%
Cc1ccc(C)c(S(=O)(=O)ON2C(=O)c3ccccc3C2=O)c1	13µM*	10µM*
CCOC(=O)c1ccc2c(c1)N(Cc1ccc(F)cc1Cl)C(=O)c1ccccc1S2(=O)=O	1%	10µM*
COc1ccccc1C(CC(=O)Nc1ccc(Cl)cc1)c1ccc(OC(C)C)cc1 (configuration not stated)	2%	3.2µM*
COc1ccc(/C=C/c2nc(C#N)c(N3CCC(C(N)=O)CC3)o2)cc1OC	?	32µM*
N#CC(C#N)=C/C(C#N)=C(/N)N1CCN(c2ccc(Cl)cc2)CC1	-10%	-3%
Cc1ccc(CNc2cnn(C34CC5CC(CC(C5)C3)C4)c(=O)c2Cl)cc1	-5%	-9%
CCOC(=O)C(C(=O)OCC)C(Nc1ccc(Br)cc1)c1ccccc1 (configuration not stated)	-3%	2%
Cc1cccc(NC(=O)CSc2nc(-c3ccccc3)cn2-c2ccccc2)c1C	-1%	?
O=C(Nc1ccccc1-c1nnn(CC(=O)N2CCCc3ccccc32)n1)c1ccc(Cl)cc1	-6%	32µM*
